In PubChem BioAssay:
Records with an inconclusive call do not appear. Activity calls are given as the source filed them.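 Rule for the calls, unless noted: active = differentiation response of at least 50%, scaled between solvent and reference control, from cells with both markers; inactive = the rest.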

How the values were obtained:
[1] = yeast TOR pathway RPL19A-GFP modulators, primary screen, cell-based, S. cerevisiae, multiplex flow cytometry (AID 1862; in the data active = percent of DMSO control GFP below about 86%;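 note: lower values mimic rapamycin by blocking the RPL19A rise seen in DMSO cells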); conditions: S. cerevisiae RPL19A-GFP strain, flow cytometry fluorescence, 3 h; at 10 µM; stronger effect = lower value
[2] = modulators of MEP2-GFP levels in yeast, primary screen, S. cerevisiae, multiplex flow cytometry (AID 1867;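 active = GFP response, as percent of the DMSO control, above the screen-wide mean plus 3 SD, about 139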;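 note: median GFP channel fluorescence of barcode-gated MEP2-GFP cells measured by flow cytometry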); conditions: S. cerevisiae MEP2-GFP strain, 3 h, at 10 µM, stronger effect = higher value, 100% means same as DMSO wells
[3] = modulators of CIT2-GFP expression in yeast, primary screen, S. cerevisiae, GFP fusion, multiplex flow cytometry (AID 1870;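 active = percent response above a set limit, the screen-wide mean plus 3 SD, cut at about 130% in these data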;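 note: barcoded CIT2-GFP strain pooled with four other GFP strains with rapamycin as positive control; median GFP fluorescence per well over plate mean of DMSO wells so 100% = DMSO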); conditions: 3 h, at 10 µM, stronger effect = higher value
[4] = modulators of LAP4-GFP expression in yeast, primary screen, S. cerevisiae, multiplex flow cytometry (AID 1873;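 active = GFP signal, as percent of the solvent control, above the screen mean plus 3 SD, about 149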); conditions: 3 h, at 10 µM, stronger effect = higher value
[5] = modulators of AGP1-GFP expression in yeast TOR pathway, primary screen, cell-based, multiplex flow cytometry, S. cerevisiae (AID 1887;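 active = GFP signal above the screen-wide mean plus 3 SD, that is over about 124.5% of the solvent control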;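 note: AGP1-GFP fusion strain of S. cerevisiae within a five-strain barcoded multiplex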); conditions: 3 h, at 10 µM, stronger effect = higher value
[6] = inhibitors of CD8+ T cell-vesicle binding, pilot screen, LFA-1/ICAM-1 modulator project, MLPCN validation set, flow cytometry (AID 2523;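 active = response below a set limit, under 55% cells CD8-positive and vesicle-bound, and CD8 cells' 90th-percentile brightness under 279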;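 for vesicle binding response: mean PE anti-B7-1 fluorescence of CD8+ cells relative to row control; 100% = QL9-loaded vesicles with DMSO vehicle in the same plate row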); conditions: 2C mouse CD8+ T cells, at 7 µM, stronger effect = lower value; double positive events: measured here: CD8+/vesicle+ event percentage
[7] = biological target: Integrin beta-1 (Homo sapiens) + Integrin alpha-4 (Homo sapiens) (UniProt P13612+P05556); assay: inhibition of HUTS-21 binding to VLA-4, pilot screen, VLA-4 allosteric modulator project, U937 cells, HUTS-21 mAb, flow cytometry, validation set (AID 2674;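 active = inhibition above 50%, about 3 SD of the validation set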;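 note: antibody binding induced by the VLA-4 ligand LDV present at three times its Kd; 0% = LDV ligand with antibody and no compound and 100% = antibody without LDV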); conditions: HUTS-21 LIBS mAb binding, at 6.7 µM, stronger effect = higher value, binding induced by LDV ligand
Sequence of Integrin beta-1 (Homo sapiens) + Integrin alpha-4 (Homo sapiens) (P05556 whole entry, looked up): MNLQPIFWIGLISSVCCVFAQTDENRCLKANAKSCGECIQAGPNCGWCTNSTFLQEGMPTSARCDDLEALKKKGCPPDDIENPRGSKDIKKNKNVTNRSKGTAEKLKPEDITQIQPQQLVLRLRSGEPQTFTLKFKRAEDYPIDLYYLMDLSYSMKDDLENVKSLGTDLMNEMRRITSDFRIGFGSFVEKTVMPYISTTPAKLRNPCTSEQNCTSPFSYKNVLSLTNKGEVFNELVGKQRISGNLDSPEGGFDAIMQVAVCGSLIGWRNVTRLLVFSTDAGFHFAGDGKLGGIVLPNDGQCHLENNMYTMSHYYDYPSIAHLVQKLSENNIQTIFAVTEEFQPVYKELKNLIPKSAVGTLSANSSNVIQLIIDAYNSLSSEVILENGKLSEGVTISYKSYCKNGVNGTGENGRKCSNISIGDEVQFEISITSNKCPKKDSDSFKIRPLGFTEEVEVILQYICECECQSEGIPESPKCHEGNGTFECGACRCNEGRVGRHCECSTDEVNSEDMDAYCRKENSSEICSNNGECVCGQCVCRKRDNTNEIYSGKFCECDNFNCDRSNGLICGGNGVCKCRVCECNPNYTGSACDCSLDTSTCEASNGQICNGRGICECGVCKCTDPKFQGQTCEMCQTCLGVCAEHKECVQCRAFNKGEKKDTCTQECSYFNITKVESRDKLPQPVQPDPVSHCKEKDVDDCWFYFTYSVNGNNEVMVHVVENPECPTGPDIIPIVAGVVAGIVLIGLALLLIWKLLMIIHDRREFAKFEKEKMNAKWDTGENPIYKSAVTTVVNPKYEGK
Sequence of Integrin beta-1 (Homo sapiens) + Integrin alpha-4 (Homo sapiens) (P13612 whole entry, looked up): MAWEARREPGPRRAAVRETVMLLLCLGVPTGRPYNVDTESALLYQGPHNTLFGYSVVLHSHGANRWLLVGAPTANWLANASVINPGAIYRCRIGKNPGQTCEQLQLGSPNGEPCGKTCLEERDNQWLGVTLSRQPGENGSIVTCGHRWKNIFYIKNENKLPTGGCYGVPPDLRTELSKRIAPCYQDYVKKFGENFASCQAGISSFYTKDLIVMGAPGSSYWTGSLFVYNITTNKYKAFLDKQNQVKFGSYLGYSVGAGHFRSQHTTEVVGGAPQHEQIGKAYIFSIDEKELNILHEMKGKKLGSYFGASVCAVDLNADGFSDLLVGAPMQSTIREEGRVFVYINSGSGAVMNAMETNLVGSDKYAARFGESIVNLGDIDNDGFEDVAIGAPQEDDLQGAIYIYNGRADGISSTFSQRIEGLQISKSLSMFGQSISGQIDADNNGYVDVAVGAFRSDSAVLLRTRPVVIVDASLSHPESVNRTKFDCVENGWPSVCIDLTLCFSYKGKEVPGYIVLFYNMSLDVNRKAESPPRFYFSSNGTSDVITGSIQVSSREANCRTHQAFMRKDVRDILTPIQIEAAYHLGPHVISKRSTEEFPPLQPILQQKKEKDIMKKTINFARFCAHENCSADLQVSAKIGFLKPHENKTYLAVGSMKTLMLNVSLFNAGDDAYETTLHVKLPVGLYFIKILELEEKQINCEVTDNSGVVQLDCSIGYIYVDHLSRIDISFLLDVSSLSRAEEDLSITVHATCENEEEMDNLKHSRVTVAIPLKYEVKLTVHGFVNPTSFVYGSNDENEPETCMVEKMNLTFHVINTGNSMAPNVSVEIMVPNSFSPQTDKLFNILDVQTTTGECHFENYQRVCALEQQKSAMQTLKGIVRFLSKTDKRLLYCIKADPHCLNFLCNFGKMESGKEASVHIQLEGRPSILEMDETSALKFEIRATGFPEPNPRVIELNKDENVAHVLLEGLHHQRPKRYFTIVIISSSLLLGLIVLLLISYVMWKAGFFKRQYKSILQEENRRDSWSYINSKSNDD

[8] = superoxide lowering in aged yeast cells, pilot screen, validation compound set (AID 2706;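 active = superoxide response below 65% of plate, a cut near 3 SD across the whole screen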;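 note: yeast exposed to compound for one week at 30 degrees C before staining; 100% = mean of all compound wells on the same plate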); conditions: S. cerevisiae aging, superoxide DHE fluorescence; at 10 µM; stronger effect = lower value
[9] = biological target: Beta-adrenergic receptor kinase 1 (Homo sapiens) (UniProt P25098); assay: GRK2 binders displacing RNA aptamer, biochemical, validation, human GRK2, bead flow cytometry (AID 488806;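 active = aptamer binding inhibition above 30%, about 3 SD of noise from non-fluorescent compounds; inactive = inhibition at or below 30%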); conditions: bead-bound GRK2, FAM-aptamer displacement, at 10 µM, stronger effect = higher value
Sequence of Beta-adrenergic receptor kinase 1 (Homo sapiens) (P25098 whole entry, looked up): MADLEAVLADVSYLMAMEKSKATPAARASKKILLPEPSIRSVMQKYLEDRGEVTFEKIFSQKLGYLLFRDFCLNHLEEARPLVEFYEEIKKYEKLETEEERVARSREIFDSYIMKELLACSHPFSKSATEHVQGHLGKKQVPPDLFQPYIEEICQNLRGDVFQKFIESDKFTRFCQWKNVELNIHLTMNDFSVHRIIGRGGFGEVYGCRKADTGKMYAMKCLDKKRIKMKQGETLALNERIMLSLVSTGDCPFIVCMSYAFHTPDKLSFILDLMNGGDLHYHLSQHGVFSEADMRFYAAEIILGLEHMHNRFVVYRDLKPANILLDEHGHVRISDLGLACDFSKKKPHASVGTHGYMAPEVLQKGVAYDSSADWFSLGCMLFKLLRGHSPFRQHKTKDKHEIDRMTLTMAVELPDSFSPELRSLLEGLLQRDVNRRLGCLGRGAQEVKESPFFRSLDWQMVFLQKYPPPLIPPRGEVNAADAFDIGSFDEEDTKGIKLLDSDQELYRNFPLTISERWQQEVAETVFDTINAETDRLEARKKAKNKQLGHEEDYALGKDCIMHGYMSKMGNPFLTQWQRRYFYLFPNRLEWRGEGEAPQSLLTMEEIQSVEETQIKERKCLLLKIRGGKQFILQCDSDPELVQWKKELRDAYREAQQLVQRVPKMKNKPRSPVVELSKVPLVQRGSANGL

[10] = biological target: Beta-2 adrenergic receptor (Homo sapiens) (UniProt P07550); assay: beta2AR agonists driving receptor internalization, pilot screen, cell-based, FAP fluorogen, flow cytometry, validation set (AID 504459;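 active = percent response above 42, roughly 3 SD of non-fluorescent test compounds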;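 note: agonist-driven loss of surface beta2AR via internalization measured by FAP dye flow cytometry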); conditions: Am2.2-beta2AR cells, FAP surface receptor flow cytometry; at 10 µM; stronger effect = higher value
Sequence of Beta-2 adrenergic receptor (Homo sapiens) (P07550 whole entry, looked up): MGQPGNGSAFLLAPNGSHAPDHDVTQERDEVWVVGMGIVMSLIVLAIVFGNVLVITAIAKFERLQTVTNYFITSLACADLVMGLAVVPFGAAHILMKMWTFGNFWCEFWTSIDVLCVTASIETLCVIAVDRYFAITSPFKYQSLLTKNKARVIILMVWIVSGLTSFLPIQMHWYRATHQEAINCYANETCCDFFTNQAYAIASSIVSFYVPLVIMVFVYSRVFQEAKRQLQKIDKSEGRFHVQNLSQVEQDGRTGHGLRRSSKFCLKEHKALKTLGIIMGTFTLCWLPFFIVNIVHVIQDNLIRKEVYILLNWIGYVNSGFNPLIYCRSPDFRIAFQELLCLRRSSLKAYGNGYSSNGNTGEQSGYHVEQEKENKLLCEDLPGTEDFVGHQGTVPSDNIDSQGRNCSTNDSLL

[11] = biological target: AP-2 complex subunit beta (Homo sapiens) (UniProt P63010); assay: inhibitors of arrestin peptide binding to AP2, pilot screen, biochemical, validation set, GST-AP2 beads, flow cytometry (AID 504541;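 active = inhibition above 54%, about 3 SD of non-fluorescent compounds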;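 note: AP2 carries R879A mutation and is captured from E. coli lysate; bead-bound FITC arrestin peptide fluorescence measuring arrestin peptide binding to AP2; 0% = DMSO wells and 100% = excess unlabeled arrestin peptide control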); conditions: FITC arrestin peptide, at 10 µM, stronger effect = higher value, AP2 beta2 appendage fragment, R879A mutant
Sequence of AP-2 complex subunit beta (Homo sapiens) (P63010 whole entry, looked up, the tested form may be a part, one chain of several): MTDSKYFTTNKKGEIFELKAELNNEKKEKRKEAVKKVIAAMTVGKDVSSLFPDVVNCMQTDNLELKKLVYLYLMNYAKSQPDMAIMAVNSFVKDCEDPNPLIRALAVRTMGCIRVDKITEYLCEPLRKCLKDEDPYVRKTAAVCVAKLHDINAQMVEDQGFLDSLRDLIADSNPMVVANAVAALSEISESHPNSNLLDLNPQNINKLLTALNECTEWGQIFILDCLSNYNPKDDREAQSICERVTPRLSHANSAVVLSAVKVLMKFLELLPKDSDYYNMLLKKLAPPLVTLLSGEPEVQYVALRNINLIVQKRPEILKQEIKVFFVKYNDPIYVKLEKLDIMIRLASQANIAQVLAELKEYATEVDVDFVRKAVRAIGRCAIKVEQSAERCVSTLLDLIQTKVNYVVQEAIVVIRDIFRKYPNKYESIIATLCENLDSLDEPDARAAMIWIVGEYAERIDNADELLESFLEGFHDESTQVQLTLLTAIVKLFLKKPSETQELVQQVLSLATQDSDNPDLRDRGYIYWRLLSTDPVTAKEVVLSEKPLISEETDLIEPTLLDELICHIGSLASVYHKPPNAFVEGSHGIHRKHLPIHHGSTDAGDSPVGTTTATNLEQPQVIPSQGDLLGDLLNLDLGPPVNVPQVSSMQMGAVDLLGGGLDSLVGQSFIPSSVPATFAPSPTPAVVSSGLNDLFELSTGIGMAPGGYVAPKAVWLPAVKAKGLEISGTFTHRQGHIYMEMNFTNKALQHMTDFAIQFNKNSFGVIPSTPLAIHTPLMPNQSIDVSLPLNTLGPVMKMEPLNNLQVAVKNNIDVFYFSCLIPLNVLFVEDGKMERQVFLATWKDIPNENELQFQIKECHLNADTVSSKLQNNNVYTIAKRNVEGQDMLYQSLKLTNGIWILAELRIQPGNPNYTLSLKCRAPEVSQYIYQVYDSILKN

[12] = yeast V-ATPase proton transport modulators, S. cerevisiae, pHLuorin, HTS validation (AID 504600; in the data active = response above about 15%;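 note: plate controls were DMSO for no effect and reference compound for full effect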); conditions: S. cerevisiae pHLuorin cytosolic pH, at 10 µM, stronger effect = higher value
[13] = system: anti-desmoglein-3 scFv antibody binding to human DSG3; assay: inhibitors of anti-DSG3 scFv binding to DSG3, pilot screen, biochemical, validation compound set, bead-based, flow cytometry (AID 588368;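 active = binding below the plate cutoff, the plate median minus 3 SD, with a reading above zero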;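 note: signal is the median channel fluorescence of bead-bound GFP antibody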); conditions: Protein G beads, DSG3-Fc, scFv-GFP binding, at 10 µM, stronger effect = lower value
[14] = inhibitors of fungal efflux pumps CDR1, CDR2, MDR1, pilot screen, validation compound set, multiplex, phenotypic (AID 588506;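 active = efflux inhibition above 0.42, the validation set average plus 4 SD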;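 note: Nile Red retained in cells so higher fluorescence means more efflux inhibition; 0 = negative control wells and 1 = enniatin B 25 µM full block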); conditions: S. cerevisiae pump-expressing triplex, Nile Red efflux flow cytometry; at 10 µM; stronger effect = higher value; the pumps come from Candida albicans
[15] = biological target: ATP-binding cassette sub-family B member 6 (Homo sapiens) (UniProt Q9NP58); assay: ABCB6 transporter inhibitors, pilot screen, K562-ABCB6 cells, flow cytometry, validation set (AID 588550;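 active = inhibition above the screen-wide mean plus 3 SD, about 51%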;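 note: 0% = DMSO wells and 100% = benzethonium chloride 70 µM positive control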); conditions: K562-ABCB6 porphyrin accumulation, 1 h, at 10 µM, stronger effect = higher value
Sequence of ATP-binding cassette sub-family B member 6 (Homo sapiens) (Q9NP58 whole entry, looked up): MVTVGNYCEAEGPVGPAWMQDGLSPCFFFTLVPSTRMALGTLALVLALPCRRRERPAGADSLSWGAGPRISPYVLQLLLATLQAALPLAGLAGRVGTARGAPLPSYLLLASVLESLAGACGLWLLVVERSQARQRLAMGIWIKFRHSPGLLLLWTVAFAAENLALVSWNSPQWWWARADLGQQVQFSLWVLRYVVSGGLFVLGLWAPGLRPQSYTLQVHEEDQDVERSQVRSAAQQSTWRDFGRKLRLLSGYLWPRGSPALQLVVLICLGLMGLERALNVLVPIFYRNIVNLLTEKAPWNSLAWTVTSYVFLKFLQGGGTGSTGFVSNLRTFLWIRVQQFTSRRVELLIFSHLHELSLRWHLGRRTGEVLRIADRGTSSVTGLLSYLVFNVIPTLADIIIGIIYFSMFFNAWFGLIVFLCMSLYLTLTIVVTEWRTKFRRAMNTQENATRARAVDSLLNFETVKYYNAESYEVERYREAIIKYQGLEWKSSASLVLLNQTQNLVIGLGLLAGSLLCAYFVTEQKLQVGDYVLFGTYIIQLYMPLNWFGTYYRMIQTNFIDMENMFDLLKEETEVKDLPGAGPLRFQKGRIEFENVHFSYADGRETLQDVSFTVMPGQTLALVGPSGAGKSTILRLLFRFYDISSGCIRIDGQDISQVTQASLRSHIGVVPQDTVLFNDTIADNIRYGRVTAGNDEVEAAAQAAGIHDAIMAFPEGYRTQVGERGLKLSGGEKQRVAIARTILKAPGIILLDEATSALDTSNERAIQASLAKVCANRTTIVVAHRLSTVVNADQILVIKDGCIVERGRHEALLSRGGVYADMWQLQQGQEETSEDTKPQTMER

[16] = promoters of myeloid differentiation in arrested cells, primary screen, cell-based, GFP/MAC1 double positive, flow cytometry, validation set (AID 588685); conditions: ER-HoxA9 marrow cells, stronger effect = higher value, normalized: vehicle 0, fulvestrant 100;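 note: compound exposure lasts four days before antibody staining and flow analysis; 0% = DMSO wells and 100% = 5 µM fulvestrant positive control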

COc1ccc(C(C)N2CC34C=CC(O3)C(C(=O)OCC(C)C)C4C2=O)cc1 (stereo not given)
63.5%: double positive events [6]
inactive: percent of DMSO control GFP [1] 103% | GFP response vs DMSO [2] 107% | percent response of DMSO control [3] 96.6% | GFP response vs DMSO [4] 92% | GFP response, % of DMSO [5] 107% | vesicle binding response [6] 5650% | inhibition [7] -10.8% | superoxide response (% of plate) [8] 98.6% | aptamer binding inhibition [9] 1% | response [10] -2.15% | inhibition [11] -17.5% | response [12] 3.8% | binding (% of control) [13] 96.9% | efflux inhibition (fraction of control) [14] 0.02 | inhibition [15] -4% | differentiation response [16] -8.55%

C=CCC1(Cl)C(=O)C(Cl)=C(N2CCOCC2)C1(OC)OC (stereo not given)
59.1%: double positive events [6]
inactive: percent of DMSO control GFP [1] 101% | GFP response vs DMSO [2] 94.1% | percent response of DMSO control [3] 108% | GFP response vs DMSO [4] 99.1% | GFP response, % of DMSO [5] 95.2% | vesicle binding response [6] 167% | inhibition [7] -4.52% | superoxide response (% of plate) [8] 102% | aptamer binding inhibition [9] 2% | response [10] -2.88% | inhibition [11] -0.19% | response [12] -0.35% | binding (% of control) [13] 98.9% | efflux inhibition (fraction of control) [14] -0.21 | inhibition [15] 8% | differentiation response [16] -4%

CC(C)COCC1CC2(CC(C)(c3csc(N)n3)OC2=O)C(=O)O1 (stereo not given)
inactive: percent of DMSO control GFP [1] 105% | GFP response vs DMSO [2] 97.2% | percent response of DMSO control [3] 102% | GFP response vs DMSO [4] 84.8% | GFP response, % of DMSO [5] 102% | vesicle binding response [6] 78.1% | inhibition [7] -9.79% | superoxide response (% of plate) [8] 93% | aptamer binding inhibition [9] 5% | response [10] -1.1% | inhibition [11] 0.87% | response [12] -4.21% | binding (% of control) [13] 94% | efflux inhibition (fraction of control) [14] 0.14 | inhibition [15] -16% | differentiation response [16] -4.64%
60.8%: double positive events [6]

CC1(C)c2ccccc2N2CC(=O)NC21/C=C/c1ccco1 (stereo not given)
inactive: percent of DMSO control GFP [1] 101% | GFP response vs DMSO [2] 113% | percent response of DMSO control [3] 110% | GFP response vs DMSO [4] 100% | GFP response, % of DMSO [5] 96.2% | vesicle binding response [6] 87.6% | inhibition [7] -23.9% | superoxide response (% of plate) [8] 109% | aptamer binding inhibition [9] 0% | response [10] 5.81% | inhibition [11] -7.94% | response [12] -1.22% | binding (% of control) [13] 107% | efflux inhibition (fraction of control) [14] -0.16 | inhibition [15] -36% | differentiation response [16] -3.11%
64.1%: double positive events [6]

C#CCOc1ccc2c(C)cc(=O)oc2c1
inactive: percent of DMSO control GFP [1] 105% | GFP response vs DMSO [2] 93% | percent response of DMSO control [3] 107% | GFP response vs DMSO [4] 77.6% | GFP response, % of DMSO [5] 98.9% | vesicle binding response [6] 603% | inhibition [7] 3.7% | superoxide response (% of plate) [8] 98% | aptamer binding inhibition [9] 4% | response [10] -1.57% | inhibition [11] -7.76% | response [12] -0.49% | binding (% of control) [13] 99.7% | efflux inhibition (fraction of control) [14] 0.36 | inhibition [15] 0% | differentiation response [16] 16.9%
60.4%: double positive events [6]

Cc1cccc(OCC(=O)Nc2ccc(C(=O)NCC(C)C)cc2)c1
inactive: percent of DMSO control GFP [1] 102% | GFP response vs DMSO [2] 102% | percent response of DMSO control [3] 98.3% | GFP response vs DMSO [4] 110% | GFP response, % of DMSO [5] 115% | vesicle binding response [6] 156% | inhibition [7] 16.8% | superoxide response (% of plate) [8] 97.4% | aptamer binding inhibition [9] 3% | response [10] -25% | inhibition [11] -3.7% | response [12] 0.58% | binding (% of control) [13] 99.3% | efflux inhibition (fraction of control) [14] -0.09 | inhibition [15] 3% | differentiation response [16] 32.5%
62.1%: double positive events [6]

CCOc1ccc(CC2CCC(=O)NC2=O)cc1 (stereo not given)
inactive: percent of DMSO control GFP [1] 103% | GFP response vs DMSO [2] 102% | percent response of DMSO control [3] 104% | GFP response vs DMSO [4] 110% | GFP response, % of DMSO [5] 115% | vesicle binding response [6] 156% | inhibition [7] -3.67% | superoxide response (% of plate) [8] 105% | aptamer binding inhibition [9] 6% | response [10] -15.9% | inhibition [11] 12.5% | response [12] -1.14% | binding (% of control) [13] 95.7% | efflux inhibition (fraction of control) [14] 0 | inhibition [15] 9% | differentiation response [16] 20.6%
64%: double positive events [6]

COc1ccc(C2=C(CN(C)C)C(c3ccccc3)c3ccccc3O2)cc1 (stereo not given)
inactive: percent of DMSO control GFP [1] 102% | GFP response vs DMSO [2] 105% | percent response of DMSO control [3] 96.6% | GFP response vs DMSO [4] 92% | GFP response, % of DMSO [5] 99.7% | vesicle binding response [6] 6270% | inhibition [7] 3.7% | superoxide response (% of plate) [8] 102% | aptamer binding inhibition [9] -2% | response [10] 10.4% | inhibition [11] 12.1% | response [12] -5.6% | binding (% of control) [13] 104% | efflux inhibition (fraction of control) [14] -0.14 | inhibition [15] 7% | differentiation response [16] 0.24%
61.4%: double positive events [6]

CC(=O)C1=C(O)C(=O)N(CC(=O)O)C1c1ccccc1Cl (stereo not given)
inactive: percent of DMSO control GFP [1] 93.5% | GFP response vs DMSO [2] 136% | percent response of DMSO control [3] 88.6% | GFP response vs DMSO [4] 82.5% | GFP response, % of DMSO [5] 90.3% | vesicle binding response [6] 175% | inhibition [7] 10.3% | superoxide response (% of plate) [8] 106% | aptamer binding inhibition [9] 4% | response [10] -4% | inhibition [11] 1.11% | response [12] 0% | binding (% of control) [13] 100% | efflux inhibition (fraction of control) [14] -0.2 | inhibition [15] 13% | differentiation response [16] -4.91%
54.3%: double positive events [6]

C[C@]12CC[C@@H]3c4ccc(O)cc4CC[C@H]3[C@@H]1CCC2=O
inactive: percent of DMSO control GFP [1] 101% | GFP response vs DMSO [2] 100% | percent response of DMSO control [3] 95.4% | GFP response vs DMSO [4] 125% | GFP response, % of DMSO [5] 94.8% | vesicle binding response [6] 34.4% | inhibition [7] -13.9% | superoxide response (% of plate) [8] 98.7% | aptamer binding inhibition [9] 2% | response [10] -0.01% | inhibition [11] 9.61% | response [12] -0.09% | binding (% of control) [13] 98.9% | efflux inhibition (fraction of control) [14] -0.32 | inhibition [15] 8% | differentiation response [16] 0.24%
60.6%: double positive events [6]
